The full list was thinned out, with hits kept by preference.
Methyltransferases: Primary Screen for Target Class Profiling of Small Molecule Inhibitors of Methyltransferases. actives 3.9% (n = 25,000). AID 1745853, 2022. calls only at 40 µM. purified enzyme, MTase-Glo SAH luminescence; hits give low values; call rule not given here
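Each enzyme was reacted with SAM and its substrate, with compounds tested once at 40 uM; SAH formed was read by MTase-Glo luminescence.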
Large screens that a line does not name were inactive; ! = repeats disagree.

O=S(=O)(c1cc(F)ccc1F)N1CCC(n2cc(CCCO)nn2)CC1	none
CC(C)n1c(=O)c2ccc(C(=O)NC3CCCC3)cc2n2c(=O)n(CC(=O)N(C)c3ccccc3)nc12	none
CCCn1c(=O)c2cc(Cl)ccc2n2c(=O)n(CC(=O)Nc3cccc(F)c3)nc12	none
CC(=O)NCCCCn1c2c(c3ccccc31)C(=O)NCC2	Methyltransferases active
COc1ccc(-c2cc3n(n2)CC(C)(C(=O)NCc2ccccc2)N(Cc2ccccc2F)C3=O)cc1 (configuration not stated)	none
Cn1c(=O)c2ccc(C(=O)NC3CCCC3)cc2n2c(=O)n(CC(=O)NCc3ccc(Cl)cc3)nc12	none
CCC1CN(S(=O)(=O)c2ccc3[nH]c4c(c3c2)CCCC4)c2cc(C)ccc2O1 (configuration not stated)	none
CCC(C)NC(=O)c1ccc2c(=O)n(C)c3nn(Cc4cccc(C)c4)c(=O)n3c2c1 (configuration not stated)	none
CCCC1c2ccc(C)n2CCN1C(=O)Nc1ccc(C)cc1C (configuration not stated)	none
Fc1cccc2c1NC(c1ccc(Cl)cc1)C1CC=CC21 (configuration not stated)	none
COC(=O)c1cc2n(n1)CC(C)(C(=O)NC1CCCCCC1)N(c1ccc(C)c(C)c1)C2=O (configuration not stated)	none
Cc1cc(C)cc(N2C(=O)c3cc4sccc4n3CC2(C)C(=O)NC2CCCC(C)C2C)c1 (configuration not stated)	none
CCC1Oc2ccc(Cl)cc2N(CC(=O)Nc2ccc3c(c2)C(=O)N(C)C2=NCCN23)C1=O (configuration not stated)	none
CCCC1c2ccc(C)n2CCN1C(=O)Nc1cc(Cl)ccc1C (configuration not stated)	none
COc1cccc(CNS(=O)(=O)c2cc3[nH]c(=O)[nH]c3cc2C)c1	none
COC(=O)c1ncn2c1C(=O)N(Cc1ccc(C)cc1)C(C)(C(=O)NCc1ccccc1)C2 (configuration not stated)	none
COc1ccccc1CN1C(=O)c2cc3c(OC)ccc(OC)c3n2CC1(C)C(=O)NC1CCCC1 (configuration not stated)	none
COc1ccccc1CN1C(=O)c2ccc(-c3ccco3)n2CC1(C)C(=O)NC1CCCC1 (configuration not stated)	none
CCOc1cc2ncc(C#N)c(Nc3ccc(F)c(Cl)c3)c2cc1NC(=O)/C=C/CN(C)C	Methyltransferases active
COC(=O)c1cccc(NC(=O)N2Cc3c(sc4c3CCCC4)-n3cccc3C2c2cccc(F)c2)c1 (configuration not stated)	none
CC1=C2C3OC(=O)C(C)C3(O)CCC2(C)CCC1 (configuration not stated)	none
CC(C)OCCCn1c(=O)c2ccccc2n2c(=O)n(CC(=O)Nc3ccccc3F)nc12	none
COc1ccc(C(=O)Cn2nc3n(Cc4ccccc4)c(=O)c4ccccc4n3c2=O)cc1	none
COC(=O)CNC(=O)c1cn2cc(-c3cccc(C(F)(F)F)c3)sc2n1	none
CCOC(=O)C1=C(CN2CCn3cccc3C2C)NC(=O)NC1c1ccc(C)cc1 (configuration not stated)	none
COc1ccc(CCNc2ncnc3c2CN(C2CCC2)C(=O)N(C)C3)cc1	none
CC(=O)Nc1cccc(-c2n[nH]c3c2CC(=O)N(CCOc2ccccc2)C3)c1	none
CC1(C)O[C@@]2(C)CC[C@@H]1C[C@@H]2OC1OC(CO)C(O)C(O)C1O (some centres not stated)	Methyltransferases active
COc1c2c(c(C)c3c1C(=O)OC3)OC1(C)CC(O)C34OC(OC)(CC(O)C3(C)C1C2)OC4(C)C (configuration not stated)	Methyltransferases active
COc1ccc(NC(=O)Cn2nc3n(Cc4ccc(F)cc4)c(=O)c4ccccc4n3c2=O)cc1OC	none
CN(C)C/C=C/C(=O)Nc1cc2c(Nc3ccc(F)c(Cl)c3)ncnc2cc1OC1CCOC1 (configuration not stated)	Methyltransferases active
CN1CCN(C(=O)c2ccc3cc(CCNc4ncnc5ccc(C#N)cc45)ccc3c2)CC1	Methyltransferases active
Cc1ccc2c(c1)c(=O)[nH]c1c(C(=O)NCc3ccc4c(c3)OCO4)sc(=S)n12	Methyltransferases active
CCc1cccc(N2C(=O)c3c(C(=O)OC)ncn3CC2(C)C(=O)NC2CCCCC2)c1 (configuration not stated)	none
CCCCNc1ncc(C(=O)NCc2ccc(-n3ccnc3)cc2)c(NC2CCC(O)CC2)n1 (configuration not stated)	Methyltransferases active
CCN1C(=O)c2ccccc2C1Nc1ccc(OCCN2CCCCC2)cc1 (configuration not stated)	Methyltransferases active
Cc1ccc(C(=O)CSc2nnc3n(C)c(=O)c4ccc(C(=O)NC5CCCC5)cc4n23)cc1	none
CC1=CC(=O)C(=C(C)C)CC2C1CCC2(C)O (configuration not stated)	none
CC(C)(C)CC(=O)N1C[C@@H](CO)[C@@H]2Oc3ccc(Cl)cc3[C@@H]21	none
CCN(CC)CC(O)Cn1c2c(c3cc(C)ccc31)CCCC2=O (configuration not stated)	none
C[S+](CC[C@H](N)C(=O)[O-])C[C@H]1O[C@@H](n2cnc3c(N)ncnc32)[C@H](O)[C@@H]1O (some centres not stated)	none
CC1=CCC2C(C)(C)CCCC2(C)C1CC12OC1C(O)C(CO)=CC2O (configuration not stated)	none
Cc1nc(C2CC23CCN(S(=O)(=O)c2cccc(F)c2)CC3)no1 (configuration not stated)	none
COc1cccc(CN2C(=O)CSc3c(c4ccccc4n3C)C2C(=O)NCCCOC(C)C)c1 (configuration not stated)	none
CCOC(=O)c1cc2n(n1)CC(C)(C(=O)NCc1ccccc1)N(CCc1ccccc1OC)C2=O (configuration not stated)	none
COc1ccc(CNC(=O)C2(C)Cn3cnc(C(=O)NCCc4ccccc4)c3C(=O)N2C2CC2)cc1 (configuration not stated)	none
CN(C)C/C=C/C(=O)Nc1cc2c(Nc3ccc(F)c(Cl)c3)ncnc2cc1O[C@H]1CCOC1	Methyltransferases active
COc1ccc(C2Oc3c(OC)cc(CCCO)cc3C2COC2OC(CO)C(O)C(O)C2O)cc1OC (configuration not stated)	none
CC1(C(=O)NCc2ccccc2)Cn2c(cc3ccccc32)C(=O)N1Cc1ccccc1F (configuration not stated)	none
Cc1ccc(Cn2c(=O)c3ccccc3n3c(SCC(=O)Nc4ccccc4F)nnc23)cc1	none
CSc1cccc(NC(=O)N2CCn3cccc3C2Cc2ccccc2)c1 (configuration not stated)	none
CC(C)Cn1c(=O)c2ccccc2n2c(=O)n(CC(=O)N3CCN(c4ccccc4F)CC3)nc12	none
